# From PubChem BioAssay (EPA / NIEHS)
# Results filed as inconclusive are left out. Where a structure was tested more than once in an assay, its records may differ in their call. Activity calls are given as the source filed them. Rule for the calls, unless noted: active = hit-call score of the fitted dose curve at least 0.9, where 1 is the maximum; inactive = score below 0.9.
# What was measured:
# [1] = target: Retinoic acid receptor RXR-alpha (Homo sapiens) (UniProt P19793); assay: ATG_RXRa_TRANS: Attagene TRANS-FACTORIAL HepG2 Assay for human Retinoid X Receptor alpha (RXRa) (AID 2283012; active = hit-call score of the fitted dose curve at least 0.9, where 1 is the maximum)
# Outline: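 Measures exogenous chimeric NR-GAL4 activity in transfected HepG2 liver cells after 24 h of dosing. Induced reporter mRNA was detected by RT-PCR with capillary electrophoresis, and gain of signal was analysed against DMSO.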
# [2] = target: human Thyroid Receptor alpha (THRa1), THRA (gene 7067) (UniProt P10827); assay: ATG_THRa1_TRANS: Attagene TRANS-FACTORIAL HepG2 Assay for human Thyroid Receptor alpha (THRa1) (AID 2283014; active = hit-call score of the fitted dose curve at least 0.9, where 1 is the maximum)
# Outline: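 Measured here is mRNA from a GAL4-UAS reporter in transfected HepG2 cells carrying a Gal4-fused receptor, 24 h post-dose. DMSO served as negative control and baseline.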
# [3] = read-out: E-selectin (Homo sapiens) (UniProt P16581); assay: BSK_3C_Eselectin: BioMAP Diversity Plus: 3C Assay for Eselectin Biomarker Activity (AID 2283015); conditions: primary human endothelial cells (HUVEC); actives raise or lower the signal;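 for outcome: cell surface E-selectin protein quantified by ELISA 24 h after dosing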
# Outline: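 Endpoint derived by bidirectional fitting against DMSO vehicle; signal is ELISA-detected E-selectin from primary HUVEC at 24 h post-dosing, with parallel SRB staining (0.1% SRB, 560 nm) flagging cytotoxicity.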
# [4] = read-out: Interleukin-1 alpha (IL1a), IL1A (gene 3552); assay: BSK_BE3C_IL1a: BioMAP Diversity Plus: BE3C Assay for Interleukin-1 alpha (IL1a) Biomarker Activity (AID 2283016); conditions: primary human bronchial epithelial cells; actives raise or lower the signal
# Outline: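 Signal from IL-1a ELISA, taken 24 h after chemical dosing of human bronchial epithelial cells, is compared with DMSO as baseline using bidirectional curve fitting.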
# [5] = read-out: Monocyte Chemoattractant Protein-1 (MCP1), CCL2 (gene 6347); assay: BSK_3C_MCP1: BioMAP Diversity Plus: 3C Assay for Monocyte Chemoattractant Protein-1 (MCP1) Biomarker Activity (AID 2283017); conditions: primary human endothelial cells (HUVEC); actives raise or lower the signal
# Outline: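 Using human vascular primary endothelium, researchers measured MCP-1 by ELISA 24 h after treatment, with DMSO serving as negative control for bidirectional fitting.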
# [6] = read-out: Monocyte Chemoattractant Protein-1 (MCP1), CCL2 (gene 6347); assay: BSK_4H_MCP1: BioMAP Diversity Plus: 4H Assay for Monocyte Chemoattractant Protein-1 (MCP1) Biomarker Activity (AID 2283018); conditions: primary human endothelial cells (HUVEC); actives raise or lower the signal
# Outline: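 Endothelial cells from umbilical vein were treated with test chemical, then after 24 h MCP-1 levels were quantified by ELISA; endpoint values came from bidirectional fitting with DMSO as baseline of activity.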
# [7] = read-out: Human Leukocyte Antigen - DR isotype (HLADR), HLA-DRA (gene 3122); assay: BSK_3C_HLADR: BioMAP Diversity Plus: 3C Assay for Human Leukocyte Antigen - DR isotype (HLADR) Biomarker Activity (AID 2283019); conditions: primary human endothelial cells (HUVEC); actives raise or lower the signal;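 for outcome: ELISA of cell-surface HLA-DR on HUVEC 24 h after dosing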
# Outline: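 Compound added to primary HUVEC cultures, 24 h incubation, then HLA-DR determined by ELISA; endpoint derived by bidirectional fitting relative to DMSO negative control.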
# [8] = read-out: Interleukin-8 (IL8), CXCL8 (gene 3576); assay: BSK_3C_IL8: BioMAP Diversity Plus: 3C Assay for Interleukin-8 (IL8) Biomarker Activity (AID 2283020); conditions: primary human endothelial cells (HUVEC); actives raise or lower the signal
# Outline: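 Endothelial primary cells of human umbilical vein origin are dosed with chemical; after 24 h the IL-8 biomarker is measured by ELISA, and concentration–response is fitted in both directions versus DMSO.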
# [9] = read-out: Monokine induced gamma interferon (MIG), CXCL9 (gene 4283); assay: BSK_3C_MIG: BioMAP Diversity Plus: 3C Assay for Monokine induced gamma interferon (MIG) Biomarker Activity (AID 2283021); conditions: primary human endothelial cells (HUVEC); actives raise or lower the signal
# Outline: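 Endothelial primary cells (human umbilical vein) are dosed with test chemical in the 3C system. MIG levels are measured by ELISA at 24 h and fitted in both directions relative to DMSO.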
# [10] = target: human Vitamin D Receptor (VDR), VDR (gene 7421) (UniProt P11473); assay: ATG_VDR_TRANS: Attagene TRANS-FACTORIAL HepG2 Assay for human Vitamin D Receptor (VDR) (AID 2283022; active = hit-call score of the fitted dose curve at least 0.9, where 1 is the maximum)
# Outline: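 Multiplexed TRANS reporter in HepG2; 24 h treatment; reporter mRNA by RT-PCR plus capillary electrophoresis; upregulation scored relative to DMSO.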
# [11] = BSK_3C_SRB: Viability Assessment in the BioMAP Diversity Plus: 3C Assay (AID 2283023); conditions: primary human endothelial cells (HUVEC);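 note: fitted both ways against DMSO so a hit may be signal rise or drop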
# Outline: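 Overt cytotoxicity is gauged in parallel confluent HUVEC cultures by SRB total-protein staining at the time of biomarker measurement, 24 h after dosing. Gain or loss of signal is fitted versus DMSO.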
# [12] = read-out: Matrix Metallopeptidase 1 (MMP1), MMP1 (gene 4312); assay: BSK_BE3C_MMP1: BioMAP Diversity Plus: BE3C Assay for Matrix Metallopeptidase 1 (MMP1) Biomarker Activity (AID 2283024); conditions: primary human bronchial epithelial cells; actives raise or lower the signal
# Outline: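 MMP1 signal, measured by ELISA after a 24 h chemical exposure of human primary bronchial epithelial cells, is analysed with bidirectional fitting using DMSO as negative control.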
# [13] = read-out: Pselectin, SELP (gene 6403); assay: BSK_4H_Pselectin: BioMAP Diversity Plus: 4H Assay for Pselectin Biomarker Activity (AID 2283026); conditions: primary human endothelial cells (HUVEC); actives raise or lower the signal
# Outline: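 Endothelial primary cells (human umbilical vein) are dosed, incubated 24 h, and assayed for surface P-selectin by ELISA; responses in either direction are fitted relative to the DMSO negative control.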
# [14] = BSK_4H_SRB: Viability Assessment in the BioMAP Diversity Plus: 4H Assay (AID 2283027); conditions: primary human endothelial cells (HUVEC);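 note: cells exposed to compound for 24 h before staining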
# Outline: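 Cytotoxicity readout: sulforhodamine B (0.1%) staining of total protein after 10% TCA fixation, measured at 560 nm in human umbilical vein endothelium at 24 h. DMSO set the baseline; fitting was bidirectional.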
# [15] = BSK_BE3C_SRB: Viability Assessment in the BioMAP Diversity Plus: BE3C Assay (AID 2283028); conditions: primary human bronchial epithelial cells
# Outline: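 SRB total-protein staining (0.1%, after TCA fixation) of chemically dosed human bronchial epithelial primary cells at 24 h; DMSO serves as the negative control for bidirectional curve fitting.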
# [16] = read-out: Thrombomodulin, THBD (gene 7056); assay: BSK_3C_Thrombomodulin: BioMAP Diversity Plus: 3C Assay for Thrombomodulin Biomarker Activity (AID 2283029); conditions: primary human endothelial cells (HUVEC); actives raise or lower the signal
# Outline: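 Endothelial cells from umbilical vein are dosed with test chemical and incubated 24 h. Thrombomodulin is then quantified by ELISA, with DMSO serving as negative control and activity baseline.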
# [17] = target: human RAR-related Orphan Receptor gamma (RORg), RORC (gene 6097) (UniProt P51449); assay: ATG_RORg_TRANS: Attagene TRANS-FACTORIAL HepG2 Assay for human RAR-related Orphan Receptor gamma (RORg) (AID 2283011; active = hit-call score of the fitted dose curve at least 0.9, where 1 is the maximum)
# Outline: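 Chimeric RORg-Gal4 transactivation in transfected HepG2; 24 h exposure; RT-PCR/capillary electrophoresis readout of reporter mRNA, DMSO baseline.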
# [18] = BSK_3C_Vis: BioMAP Diversity Plus: 3C Assay for Morphology Visualization (AID 2283025); conditions: primary human endothelial cells (HUVEC);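 note: fitted both ways so gain or loss versus DMSO counts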
# Outline: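 Morphology read by light microscopy serves as a background control for the multiplexed 3C assay in human umbilical vein endothelial cells, taken 24 h after dosing, with DMSO as the negative control and bidirectional curve fitting.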
# [19] = target: human Retinoid X Receptor beta (RXRb), RXRB (gene 6257) (UniProt P28702); assay: ATG_RXRb_TRANS: Attagene TRANS-FACTORIAL HepG2 Assay for human Retinoid X Receptor beta (RXRb) (AID 2283013; active = hit-call score of the fitted dose curve at least 0.9, where 1 is the maximum)
# Outline: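 Chimeric receptor-Gal4 activity was assessed in transiently transfected human HepG2 cells after 24 h exposure. Transcripts from GAL4-UAS reporters were quantified by fluorescent RT-PCR and capillary electrophoresis, with DMSO as negative control and baseline.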
# Sequence of Retinoic acid receptor RXR-alpha (Homo sapiens) (P19793 whole entry, looked up, the tested form may be a part): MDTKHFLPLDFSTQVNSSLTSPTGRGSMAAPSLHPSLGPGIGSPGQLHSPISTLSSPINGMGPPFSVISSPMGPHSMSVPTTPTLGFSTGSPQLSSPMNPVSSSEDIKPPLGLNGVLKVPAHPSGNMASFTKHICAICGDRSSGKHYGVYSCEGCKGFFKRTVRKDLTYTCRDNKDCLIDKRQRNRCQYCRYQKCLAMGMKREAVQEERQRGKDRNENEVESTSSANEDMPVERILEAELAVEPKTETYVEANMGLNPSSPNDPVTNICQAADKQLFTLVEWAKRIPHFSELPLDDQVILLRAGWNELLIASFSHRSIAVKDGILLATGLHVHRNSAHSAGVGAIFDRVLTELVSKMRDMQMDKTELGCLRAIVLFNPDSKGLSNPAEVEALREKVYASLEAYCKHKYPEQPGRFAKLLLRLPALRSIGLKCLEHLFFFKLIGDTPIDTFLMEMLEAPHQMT
# Sequence of human Retinoid X Receptor beta (RXRb), RXRB (gene 6257) (P28702 whole entry, looked up, the tested form may be a part): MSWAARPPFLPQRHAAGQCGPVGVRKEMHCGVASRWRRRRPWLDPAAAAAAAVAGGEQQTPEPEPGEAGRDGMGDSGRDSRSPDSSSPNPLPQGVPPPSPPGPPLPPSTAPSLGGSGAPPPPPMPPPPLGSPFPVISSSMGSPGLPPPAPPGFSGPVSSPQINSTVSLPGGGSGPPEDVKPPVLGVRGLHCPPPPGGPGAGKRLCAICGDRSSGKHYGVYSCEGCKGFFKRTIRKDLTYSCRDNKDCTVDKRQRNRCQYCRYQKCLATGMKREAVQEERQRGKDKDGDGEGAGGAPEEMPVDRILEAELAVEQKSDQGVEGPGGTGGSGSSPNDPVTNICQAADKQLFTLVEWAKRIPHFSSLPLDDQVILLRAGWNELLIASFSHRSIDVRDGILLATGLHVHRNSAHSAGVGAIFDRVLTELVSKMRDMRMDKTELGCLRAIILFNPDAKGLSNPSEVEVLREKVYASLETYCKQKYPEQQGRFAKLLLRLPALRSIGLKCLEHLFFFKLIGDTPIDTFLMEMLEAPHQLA
# Sequence of human Vitamin D Receptor (VDR), VDR (gene 7421) (P11473 whole entry, looked up): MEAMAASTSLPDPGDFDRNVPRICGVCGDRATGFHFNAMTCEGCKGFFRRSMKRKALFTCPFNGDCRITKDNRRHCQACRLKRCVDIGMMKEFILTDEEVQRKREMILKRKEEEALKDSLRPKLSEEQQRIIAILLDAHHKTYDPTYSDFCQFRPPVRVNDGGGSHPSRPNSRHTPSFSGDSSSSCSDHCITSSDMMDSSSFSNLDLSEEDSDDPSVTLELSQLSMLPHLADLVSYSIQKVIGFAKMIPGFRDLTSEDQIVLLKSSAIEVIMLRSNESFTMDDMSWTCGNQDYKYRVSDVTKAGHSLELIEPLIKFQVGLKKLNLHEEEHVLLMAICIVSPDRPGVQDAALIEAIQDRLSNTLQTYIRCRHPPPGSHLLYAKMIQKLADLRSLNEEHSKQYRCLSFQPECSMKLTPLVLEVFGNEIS
# Sequence of E-selectin (Homo sapiens) (P16581 whole entry, looked up): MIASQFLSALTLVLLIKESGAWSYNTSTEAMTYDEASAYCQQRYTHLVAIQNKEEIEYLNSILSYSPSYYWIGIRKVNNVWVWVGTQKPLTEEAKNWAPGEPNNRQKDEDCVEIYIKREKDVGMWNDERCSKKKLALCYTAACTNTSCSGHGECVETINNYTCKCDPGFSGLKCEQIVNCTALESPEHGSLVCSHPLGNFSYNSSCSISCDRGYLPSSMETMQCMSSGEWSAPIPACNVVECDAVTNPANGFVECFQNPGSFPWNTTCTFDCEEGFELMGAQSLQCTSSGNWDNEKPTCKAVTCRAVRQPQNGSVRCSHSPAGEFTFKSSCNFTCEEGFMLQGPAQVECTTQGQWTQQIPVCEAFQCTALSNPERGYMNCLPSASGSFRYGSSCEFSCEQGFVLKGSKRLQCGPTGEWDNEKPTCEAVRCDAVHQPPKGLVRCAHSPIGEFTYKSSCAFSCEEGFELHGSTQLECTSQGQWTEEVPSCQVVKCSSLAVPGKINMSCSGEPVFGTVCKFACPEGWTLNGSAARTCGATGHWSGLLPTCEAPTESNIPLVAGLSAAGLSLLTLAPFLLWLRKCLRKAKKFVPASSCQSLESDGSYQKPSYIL
# Sequence of human Thyroid Receptor alpha (THRa1), THRA (gene 7067) (P10827 whole entry, looked up, the tested form may be a part): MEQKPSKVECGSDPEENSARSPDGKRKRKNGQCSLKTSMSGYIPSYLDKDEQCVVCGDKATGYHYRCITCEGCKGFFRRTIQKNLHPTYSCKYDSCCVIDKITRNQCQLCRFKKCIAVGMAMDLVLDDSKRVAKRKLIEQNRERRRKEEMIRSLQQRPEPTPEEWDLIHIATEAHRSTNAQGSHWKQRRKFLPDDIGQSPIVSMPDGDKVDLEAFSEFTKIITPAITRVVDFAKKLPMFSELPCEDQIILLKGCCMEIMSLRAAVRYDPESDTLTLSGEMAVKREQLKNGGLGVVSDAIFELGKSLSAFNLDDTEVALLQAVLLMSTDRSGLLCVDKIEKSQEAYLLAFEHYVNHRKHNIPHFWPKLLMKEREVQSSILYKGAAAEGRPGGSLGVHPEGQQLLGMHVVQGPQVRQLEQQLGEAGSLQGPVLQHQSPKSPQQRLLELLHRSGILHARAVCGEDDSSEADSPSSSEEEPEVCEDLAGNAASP
# Sequence of human RAR-related Orphan Receptor gamma (RORg), RORC (gene 6097) (P51449 whole entry, looked up, the tested form may be a part): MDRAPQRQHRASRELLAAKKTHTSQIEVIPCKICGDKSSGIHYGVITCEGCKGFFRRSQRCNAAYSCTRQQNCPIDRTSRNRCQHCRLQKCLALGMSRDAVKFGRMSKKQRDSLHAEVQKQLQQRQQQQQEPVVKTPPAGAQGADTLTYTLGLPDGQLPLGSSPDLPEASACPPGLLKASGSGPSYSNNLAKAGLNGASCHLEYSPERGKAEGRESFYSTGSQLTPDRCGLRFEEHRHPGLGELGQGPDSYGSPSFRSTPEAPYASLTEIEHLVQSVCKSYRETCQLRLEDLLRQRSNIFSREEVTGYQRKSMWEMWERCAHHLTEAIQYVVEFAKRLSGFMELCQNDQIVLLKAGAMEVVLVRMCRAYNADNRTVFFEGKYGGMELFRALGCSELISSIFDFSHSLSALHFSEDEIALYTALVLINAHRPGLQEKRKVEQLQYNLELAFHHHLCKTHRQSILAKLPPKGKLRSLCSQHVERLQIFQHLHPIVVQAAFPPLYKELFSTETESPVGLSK
smiles,measurement,setting,value
FC(F)(F)C(F)(F)C(F)(F)C(F)(F)C(F)(F)C(F)(F)C(F)(F)C(F)(F)CCS,outcome,[1],inactive
same,outcome,[2],inactive
same,outcome,[3],inactive
same,outcome,[4],inactive
same,outcome,[5],inactive
same,outcome,[6],inactive
same,outcome,[7],inactive
same,outcome,[8],inactive
same,outcome,[9],inactive
same,outcome,[10],inactive
same,outcome,[11],inactive
same,outcome,[12],inactive
same,outcome,[13],inactive
same,outcome,[14],inactive
same,outcome,[15],inactive
same,outcome,[16],inactive
CCCCOCCOCCOC(=O)CCCCC(=O)OCCOCCOCCCC,outcome,[17],inactive
same,outcome,[2],inactive
same,outcome,[3],inactive
same,outcome,[5],inactive
same,outcome,[6],inactive
same,outcome,[7],inactive
same,outcome,[8],inactive
same,outcome,[9],inactive
same,outcome,[10],inactive
same,outcome,[11],inactive
same,outcome,[12],inactive
same,outcome,[18],inactive
same,outcome,[13],inactive
same,outcome,[14],inactive
same,outcome,[16],inactive
CO[Si](OC)(c1ccccc1)c1ccccc1,outcome,[1],inactive
same,outcome,[19],inactive
same,AC50,[3],31 µM (active)
same,AC50,[6],0.148 µM (active)
same,AC50,[7],32.5 µM (active)
same,AC50,[8],20 µM (active)
same,outcome,[9],inactive
same,outcome,[10],inactive
same,AC50,[11],36.9 µM (active)
same,outcome,[12],inactive
same,AC50,[18],37.4 µM (active)
same,outcome,[13],inactive
same,outcome,[14],inactive
same,outcome,[16],inactive
c1ccc(B(c2ccccc2)c2ccccc2)cc1,outcome,[1],inactive
same,AC50,[19],100 µM (active)
same,outcome,[2],inactive
FC(F)(F)C(F)(F)C(F)(F)N(C(F)(F)C(F)(F)C(F)(F)F)C(F)(F)C(F)(F)C(F)(F)F,outcome,[2],inactive
same,outcome,[3],inactive
same,outcome,[6],inactive
same,outcome,[7],inactive
same,outcome,[8],inactive
same,outcome,[9],inactive
same,outcome,[11],inactive
same,outcome,[12],inactive
same,outcome,[13],inactive
same,outcome,[14],inactive
same,outcome,[16],inactive
FC(F)(F)C(F)(F)CNCC(F)(F)C(F)(F)F,outcome,[1],inactive
same,outcome,[19],inactive
same,outcome,[2],inactive
same,outcome,[3],inactive
same,outcome,[4],inactive
same,outcome,[6],inactive
same,outcome,[7],inactive
same,AC50,[8],30 µM (active)
same,outcome,[8],inactive
same,outcome,[9],inactive
same,outcome,[11],inactive
same,outcome,[12],inactive
same,outcome,[13],inactive
same,outcome,[14],inactive
same,outcome,[16],inactive
OCCCC(F)(F)C(F)(F)C(F)(F)F,outcome,[1],inactive
same,outcome,[19],inactive
same,outcome,[3],inactive
same,outcome,[4],inactive
same,outcome,[5],inactive
same,outcome,[6],inactive
same,outcome,[7],inactive
same,outcome,[8],inactive
same,outcome,[9],inactive
same,outcome,[11],inactive
same,outcome,[12],inactive
same,outcome,[13],inactive
same,outcome,[14],inactive
same,outcome,[16],inactive
COC(=O)C1CCC(C(=O)OC)CC1 (stereo not drawn),outcome,[1],inactive
same,outcome,[19],inactive
same,outcome,[2],inactive
same,outcome,[10],inactive
CN(C)Cc1ccccc1O,outcome,[2],inactive
